# According to PubChem BioAssay (EPA / NIEHS):
# “And” between values parts separate entries of the source, which are not always exact repeats. Equal entries are not always repeated. Records with an inconclusive call do not appear. Where a structure was tested more than once in an assay, its records may differ in their call. The source made the active and inactive calls. The calls were made as follows, unless noted: active = hit-call score of the fitted dose curve at least 0.9, where 1 is the maximum; inactive = score below 0.9.
# Assays:
# [1] = ACEA_ER_80hr: ACEA Biosciences xCELLigence Real-Time Cell Analysis on Estrogen Receptor Agonism for Proliferation (AID 2282667; active = hit-call score of the fitted dose curve at least 0.9, where 1 is the maximum); conditions: T47D proliferation, impedance (xCELLigence), 80 h
# Procedure, shortened: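 T-47D cells monitored by electrical impedance (xCELLigence) with compound present throughout; 80 h timepoint, positive-direction fitting versus DMSO. Eight-point 1:4 dilutions from 100 uM final, duplicate plates.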
# [2] = APR_HepG2_CellCycleArrest_24hr: Apredica 24-hour HepG2 Assay for Cell Cycle Arrest (AID 2282905); conditions: imaging, actives raise or lower the signal;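 also: cell cycle arrest scored as ratio of 2N to 4N nuclear DNA content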
# Procedure, shortened: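 HepG2 cells were exposed to compounds at 0.39–200 uM (ten concentrations, duplicate) in 0.5% v/v DMSO for 24 hr. After formaldehyde fixation and Triton permeabilization, Hoechst 33342-stained nuclei were imaged at 20x; DNA content was quantified, with bidirectional fitting against DMSO.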
# [3] = APR_HepG2_CellCycleArrest_1hr: Apredica 1-hour HepG2 Assay for Cell Cycle Arrest (AID 2282666); conditions: high-content imaging, actives raise or lower the signal
# Procedure, shortened: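 HepG2 cells exposed for 1 h to 0.39–200 uM compound (0.5% DMSO). Fixed, Hoechst-stained nuclei imaged by ArrayScan; DNA content quantified by Cell Cycle analysis; bidirectional fit against DMSO.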
# [4] = APR_HepG2_CellLoss_1hr: Apredica 1-hour HepG2 Assay for Cell Loss (AID 2282668); conditions: high-content imaging;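 also: curves fitted both ways against DMSO so gain or loss of cells counts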
# Description: APR_HepG2_1hr is a cell-based, multiplexed-readout assay that uses HepG2, a human liver cell line, with measurements taken at 1 hour after chemical dosing in a 384-well plate.APR_HepG2_CellLoss_1hr is one of 10 assay component(s) measured or calculated from the APR_HepG2_1hr assay. It is designed to make measurements of cell number, a form of viability reporter, as detected with fluorescence intensity signals by HCS Fluorescent Imaging technology.Data from the assay component APR_HepG2_CellLoss_1hr was analyzed into 1 assay endpoint. This assay endpoint, APR_HepG2_CellLoss_1hr, was analyzed with bidirectional fitting relative to DMSO as the negative control and baseline of activity. Using a type of viability reporter, measures of all nuclear dna for gain or loss-of-signal activity can be used to understand the viability at the cellular-level. Furthermore, this assay endpoint can be referred to as a secondary readout, because this assay has produced multiple assay endpoints where this one serves a viability function. To generalize the intended target to other relatable targets, this assay endpoint is annotated to the cell cycle intended target family, where the subfamily is proliferation.
# (§1) Cells were treated with dimethyl sulfoxide (DMSO) as a solvent control at a final concentration of 0.5% v/v or with compounds in DMSO with a resulting final DMSO concentration of 0.5% v/v. Compound treatment was done at concentrations of 0.39, 0.78, 1.56, 3.12, 6.24, 12.5, 25, 50, 100, and 200 uM in duplicate on each plate. Cells were treated with compounds for 1, 24, or 72 hr. Carbonyl […] m-chloro-phenylhydrazone (CCCP) and taxol were used as positive controls for mitochondrial function and cytoskeletal stability, respectively; DMSO served as the negative control for this experiment. Cells were fixed by the direct addition of 50 uL formaldehyde in Hank's Balanced Salt Solution (HBSS) to a final concentration of 3.7%. After incubation in the fixation medium for 30 min at room temperature (293-298 K), cells were rinsed twice with HBSS and treated with cell permeabilization buffer (16 uL of 0.5% Triton X-100) for 10 min at room temperature (293-298 K) before labeling. For mitochondrial membrane potential and mitochondrial measurements, pre-fixed cells were incubated with 50 uL of MitoTracker Red CMXRos (Invitrogen) at a concentration of 250 nM for 30 min before fixation. In the remaining cases, post-fixed cells were labeled by incubation with a multiplexed mixture of primary antibodies in HBSS for 60 min at room temperature (293-298 K) to detect immunoreactivity of c-Jun (1:500), phospho-histone H3 (1:100), phospho-histone H2A.x (1:200), p53 (1:400), alpha-tubulin (1:200) and Hoechst 33342 (2 ug/mL). Cells were labeled for multiplexed imaging on two separate plates: a) Hoechst 33342, MitoTracker Red, phospho-histone H3, and alpha-tubulin, and b) Hoechst 33342, phospho-histone H2A.x, and c-Jun. A final rinse with HBSS (50 uL) was performed before analysis. The primary and secondary antibodies for the proteins were phospho-histone H3 (rabbit anti-phospho-histone H3 and FITC-donkey anti-rabbit IgG), phospho-histone H2A.x (mouse anti-phospho-histone H2A.x and FITC-donkey anti-mouse IgG), c-Jun (rabbit anti-phospho-c-Jun and Cy3-donkey anti-rabbit IgG), p53 (sheep anti-p53 and Cy5-donkey anti-sheep IgG), alpha-tubulin (mouse anti-alpha-tubulin and Cy5-donkey anti-mouse IgG). […]
# [5] = APR_HepG2_MicrotubuleCSK_1hr: Apredica 1-hour HepG2 Assay for Microtubule CSK Stabilty (AID 2282669); conditions: HepG2 microtubule cytoskeleton imaging, actives raise or lower the signal
# Description: APR_HepG2_1hr is a cell-based, multiplexed-readout assay that uses HepG2, a human liver cell line, with measurements taken at 1 hour after chemical dosing in a 384-well plate.APR_HepG2_MicrotubuleCSK_1hr is one of 10 assay component(s) measured or calculated from the APR_HepG2_1hr assay. It is designed to make measurements of protein conformation, a form of conformation reporter, as detected with fluorescence intensity signals by HCS Fluorescent Imaging technology.Data from the assay component APR_HepG2_MicrotubuleCSK_1hr was analyzed into 1 assay endpoint. This assay endpoint, APR_HepG2_MicrotubuleCSK_1hr, was analyzed with bidirectional fitting relative to DMSO as the negative control and baseline of activity. Using a type of conformation reporter, measures of protein for gain or loss-of-signal activity can be used to understand the signaling at the cellular-level. Furthermore, this assay endpoint can be referred to as a primary readout, because this assay has produced multiple assay endpoints where this one serves a signaling function. To generalize the intended target to other relatable targets, this assay endpoint is annotated to the cell morphology intended target family, where the subfamily is cell conformation.
# as §1
# [6] = APR_HepG2_NuclearSize_1hr: Apredica 1-hour HepG2 Assay for Nuclear Size (AID 2282670); conditions: high-content imaging, actives raise or lower the signal
# Procedure, shortened: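 HepG2 cells dosed 1 hr with 0.39–200 uM compound (0.5% DMSO), formaldehyde-fixed, Hoechst 33342-stained and imaged at 20x; nuclear diameter from nuclear stain, fitted bidirectionally against DMSO.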
# [7] = APR_HepG2_MitoticArrest_1hr: Apredica 1-hour HepG2 Assay for Mitotic Arrest (AID 2282672); conditions: high-content imaging, actives raise or lower the signal
# Procedure, shortened: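 HepG2 cells exposed 1 hr to compounds at 0.39–200 uM (0.5% v/v DMSO final), then fixed in 3.7% formaldehyde and immunostained for phospho-histone H3 with Hoechst 33342. Mitotic arrest scored by automated fluorescence imaging, fitted bidirectionally versus DMSO.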
# [8] = APR_HepG2_P-H2AX_1hr: Apredica 1-hour HepG2 Assay for H2AX Phosphorylation (AID 2282673); conditions: high-content imaging, actives raise or lower the signal
# Description: APR_HepG2_1hr is a cell-based, multiplexed-readout assay that uses HepG2, a human liver cell line, with measurements taken at 1 hour after chemical dosing in a 384-well plate.APR_HepG2_P-H2AX_1hr is one of 10 assay component(s) measured or calculated from the APR_HepG2_1hr assay. It is designed to make measurements of dna content, a form of viability reporter, as detected with fluorescence intensity signals by HCS Fluorescent Imaging technology.Data from the assay component APR_HepG2_P-H2AX_1hr was analyzed into 1 assay endpoint. This assay endpoint, APR_HepG2_P-H2AX_1hr, was analyzed with bidirectional fitting relative to DMSO as the negative control and baseline of activity. Using a type of viability reporter, measures of protein for gain or loss-of-signal activity can be used to understand the signaling at the pathway-level as they relate to the gene . Furthermore, this assay endpoint can be referred to as a primary readout, because this assay has produced multiple assay endpoints where this one serves a signaling function. To generalize the intended target to other relatable targets, this assay endpoint is annotated to the dna binding intended target family, where the subfamily is cellular response to DNA damage stimulus.
# as §1
# [9] = APR_HepG2_MitoMass_1hr: Apredica 1-hour HepG2 Assay for Mitochondrial Mass (AID 2282674); conditions: high-content imaging, actives raise or lower the signal
# Description: (§2) APR_HepG2_1hr is a cell-based, multiplexed-readout assay that uses HepG2, a human liver cell line, with measurements taken at 1 hour after chemical dosing in a 384-well plate.APR_HepG2_MitoMass_1hr is one of 10 assay component(s) measured or calculated from the APR_HepG2_1hr assay. It is designed to make measurements of cell phenotype, a form of morphology reporter, as detected with fluorescence intensity signals by HCS Fluorescent Imaging technology.Data from the assay component APR_HepG2_MitoMass_1hr was analyzed into 1 assay endpoint. This assay endpoint, APR_HepG2_MitoMass_1hr, was analyzed with bidirectional fitting relative to DMSO as the negative control and baseline of activity. Using a type of morphology reporter, gain or loss-of-signal activity can be used to understand changes in the signaling. Furthermore, this assay endpoint can be referred to as a primary readout, because this assay has produced multiple assay endpoints where this one serves a signaling function. To generalize the intended target to other relatable targets, this assay endpoint is annotated to the cell morphology intended target family, where the subfamily is organelle conformation.
# as §1
# [10] = APR_HepG2_MitoMembPot_1hr: Apredica 1-hour HepG2 Assay for Mitochondrial Membrane Potential (AID 2282675); conditions: imaging, actives raise or lower the signal
# Description: as §2, with “384-well plate.APR_HepG2_MitoMembPot_1hr” for “384-well plate.APR_HepG2_MitoMass_1hr”, “of dye binding,” for “of cell phenotype,”, “of membrane potential” for “of morphology”, “component APR_HepG2_MitoMembPot_1hr” for “component APR_HepG2_MitoMass_1hr”, “endpoint, APR_HepG2_MitoMembPot_1hr,” for “endpoint, APR_HepG2_MitoMass_1hr,”
# as §1
smiles,measurement,setting,value
Clc1ccc(C(c2ccccc2Cl)C(Cl)(Cl)Cl)cc1 (stereo not drawn),AC50,[1],393 nM (active) and 193 nM (active)
same,outcome,[1],inactive
same,AC50,[2],52.2 µM (active)
C[C@]12CCC(=O)C=C1CC[C@@H]1[C@@H]2CC[C@@]2(C)[C@H]1CC[C@]2(C)O,AC50,[1],45.5 nM (active) and 64.3 nM (active) and 5.3 µM (active)
same,outcome,[2],inactive
CCC(C)(CC)c1cc(NC(=O)c2c(OC)cccc2OC)on1,outcome,[3],inactive
same,outcome,[4],inactive
same,outcome,[5],inactive
same,outcome,[6],inactive
same,outcome,[7],inactive
same,outcome,[8],inactive
same,outcome,[9],inactive
same,outcome,[10],inactive
same,outcome,[2],inactive
Cc1cc2c3c(c1)C(c1ccccc1)=N[C@@H](NC(=O)c1ccncc1)C(=O)N3CC2,outcome,[1],inactive
same,outcome,[2],inactive
CC1=C2C[C@H]3[C@@H](CC=C4C[C@@H](O)CC[C@@]43C)[C@@H]2CC[C@]12O[C@@H]1C[C@H](C)CN[C@H]1[C@H]2C,outcome,[1],inactive
same,outcome,[2],inactive
CC#Cc1cc(C)nc(Nc2ccccc2)n1,outcome,[1],inactive
same,outcome,[2],inactive
O=NN(c1ccccc1)c1ccccc1,outcome,[1],inactive
same,outcome,[2],inactive
Cc1ccccc1CO[C@@H]1C[C@@]2(C(C)C)CC[C@]1(C)O2,outcome,[3],inactive
same,outcome,[4],inactive
same,outcome,[5],inactive
same,outcome,[6],inactive
same,outcome,[7],inactive
same,outcome,[8],inactive
same,outcome,[9],inactive
same,outcome,[10],inactive
same,AC50,[2],79.8 µM (active)
CCSC(=O)N(CC)C1CCCCC1,outcome,[3],inactive
same,outcome,[4],inactive
same,outcome,[5],inactive
same,outcome,[6],inactive
same,outcome,[7],inactive
same,outcome,[8],inactive
same,outcome,[9],inactive
same,outcome,[10],inactive
same,outcome,[2],inactive
Sc1ccccc1,outcome,[1],inactive
CC(c1ccc(O)cc1)(c1ccc(O)cc1)c1ccc(O)cc1,AC50,[1],1.54 µM (active)
same,outcome,[2],inactive
CCOP(=S)(OCC)SCSC(C)(C)C,outcome,[1],inactive
same,outcome,[2],inactive
CCCCCCCCOC(=O)c1ccccc1C(=O)OCCCCCCCC,AC50,[1],75.4 µM (active)
same,outcome,[2],inactive
Cc1cc(O)ccc1Cl,outcome,[1],inactive
same,outcome,[2],inactive
O=C(NC(=O)c1cc(F)c(F)cc1Cl)Nc1cc(F)ccc1N1CCC(C(=O)O)CC1,outcome,[1],inactive
same,outcome,[2],inactive
CC(C)(c1ccccc1)c1ccc(O)cc1,AC50,[1],483 nM (active) [middle of 4 runs]
same,outcome,[2],inactive
O=C(O)C(F)(F)C(F)(F)C(F)(F)C(F)(F)C(F)(F)F,outcome,[1],inactive
same,outcome,[2],inactive
NS(=O)(=O)C(F)(F)C(F)(F)C(F)(F)C(F)(F)C(F)(F)C(F)(F)C(F)(F)C(F)(F)F,outcome,[1],inactive
same,AC50,[2],62.5 µM (active)
Cc1cccc(C)c1N,outcome,[1],inactive
same,outcome,[2],inactive
CCCCCCCCCc1ccc(O)cc1,outcome,[1],inactive
same,outcome,[2],inactive
O=C(O)C(F)(F)C(F)(F)C(F)(F)C(F)(F)C(F)(F)C(F)(F)C(F)(F)C(F)(F)C(F)(F)F,outcome,[1],inactive
same,outcome,[2],inactive
O=C(NC(=O)c1c(F)cccc1F)Nc1cc(Cl)c(OC(F)(F)C(F)F)c(Cl)c1,outcome,[1],inactive
same,outcome,[2],inactive
CCCN(CCC)N=O,outcome,[1],inactive
same,outcome,[2],inactive
OCC(O)CO,outcome,[1],inactive
CN(C)c1nc(=O)n(C2CCCCC2)c(=O)n1C,outcome,[3],inactive
same,outcome,[4],inactive
same,outcome,[5],inactive
same,outcome,[6],inactive
same,outcome,[7],inactive
same,outcome,[8],inactive
same,outcome,[9],inactive
same,outcome,[10],inactive
same,outcome,[2],inactive
CCC(=O)O[C@H]1CC[C@H]2[C@@H]3CCC4=CC(=O)CC[C@]4(C)[C@H]3CC[C@]12C,AC50,[1],176 nM (active) and 243 nM (active) and 917 nM (active)
same,outcome,[2],inactive
Cc1ccc(O)c(C)c1,outcome,[1],inactive
same,outcome,[2],inactive
O=C(O)C(F)(F)C(F)(F)C(F)(F)C(F)(F)C(F)(F)C(F)(F)C(F)(F)C(F)(F)F,outcome,[1],inactive
same,AC50,[2],105 µM (active)
